Compounds with a hit are over-represented: about 21% of the library has one in this group of screens.
NS1 inh = influenza NS1 inhibition; 270,000 compounds, 0.4% hits; Potency, µM (highest dose often 46.1 µM), for the others: top-dose activity, positive = more growth; AID 2326; calls by dose curve; further: potency means the concentration at half of the fitted maximal effect; actives are rising curves; nearly all actives have a fitted effect of over 50% in size
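Growth recovery, yeast-based: influenza A NS1 expressed in S. cerevisiae causes slow growth, and suppressors are detected by OD600. The parent strain without NS1 is used as positive control.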
Pf growth 96h = P. falciparum growth inhibition at 96 hour, primary screen for plastid delayed-death inhibitors | AID 504834 | P. falciparum luciferase reporter growth, 96 h | Potency, µM (top dose mostly 28.7 µM), for inactives: at the highest dose activity change, negative = inhibition, actives largely listed as inhibitors | 320,000 compounds, 6.9% hits; further: potency means the concentration at half of the fitted maximal effect; on the % scale 0 is the no-effect control and ±100 the full control effect
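Infected RBCs, 2% Hct / 0.05% parasitemia final; luciferase-reporter P. falciparum; cpd 96 h, 37 C, 5% CO2; luciferase detection reagent; luminescence.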
Cycloheximide cs = affects cycloheximide protein synthesis inhibition readout, counter-screen; 300,000 compounds, 12% hits; max response, %; cell reporter, cycloheximide protein synthesis inhibition counterscreen; in the data active means max response mostly above about 13%, no sharp cut-off; inactive means mostly below about 14%; further: read at 38.3 µM for the half of the compounds with a filed dose; 0% is about no effect
Shiga toxin inh = inhibitors of Shiga toxin in Vero cells; 290,000 compounds, 9.2% hits; Vero cells, Shiga toxin protein synthesis inhibition reporter; inhibition, % at 38.7 µM; in the data active means inhibition mostly above about 28%, no sharp cut-off; inactive means mostly below about 43%; further: 0% is about no effect
Pf growth 48h = inhibits P. falciparum growth in the first generation, 48 h | Potency, µM (doses to about 28.7 µM), inactives show at the highest dose activity change, negative = inhibition, actives largely listed as inhibitors | 310,000 compounds, 5.9% hits | P. falciparum luciferase growth in erythrocytes, 48 h; further: potency means the concentration at half of the fitted maximal effect; on the % scale 0 is the no-effect control and ±100 the full control effect
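First compound was added to culture medium, then infected red cells at 0.1% parasitemia and 2% hematocrit (final). After incubation at 37 C under 5% CO2, luciferase detection reagent was dispensed and light output recorded.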
Sm TGR inh = blocks Schistosoma mansoni thioredoxin glutathione reductase | 360,000 compounds, 3% hits | Q962Y6 | AID 485364 | purified TGR, DTNB reduction, TNB absorbance 405 nm | Potency, µM (highest dose often 114 µM), inactives show at the top dose activity change, negative = inhibition, usual class: inhibitors; further: potency means the concentration at half of the fitted maximal effect; on the % scale 0 is the no-effect control and ±100 the full control effect; nearly all actives have a fitted effect of over 60% in size
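First, TGR (20 nM dispensed) and NADPH were mixed with compound. Second, a 15 min room-temperature incubation followed. Third, further NADPH and then DTNB were added to start the reaction. Finally, TNB absorbance was monitored kinetically.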
Numbers without * were called inactive; i = inactive; ? = inconclusive; . = not tested or not shown; [ ] = another dose, or the depositor's remark. Unless noted, the call rests on the fitted dose curve; in most records, active means well fitted curve in the direction sought with a large enough effect; inconclusive means small, poorly fitted or top-dose-only effect, or another doubt; inactive means no such curve, though single readings can be large; an effect the other way counts as inactive or inconclusive.

SMILES	NS1 inh	Pf growth 96h	Cycloheximide cs	Shiga toxin inh	Pf growth 48h	Sm TGR inh
CC1CCN(C(=O)CSc2nc(=O)n3ccccc3n2)CC1	.	-15%	.	.	4%	7%
CCCCC(=O)Nc1ccc(NC(=O)C2CC2)cn1	-5%	324%	11	33	93%	-1%
O=C(Nc1nnc(-c2ccc(F)cc2)o1)c1ccc(S(=O)(=O)N2CCOCC2)cc1	2%	3.3µM*	-3	-4	?	4%
COc1ccc(-c2cc(C(=O)N/N=C/c3sccc3C)c3ccccc3n2)c(OC)c1	-45%	12µM*	5	-6	.	4%
COc1ccc([C@]23Cc4ccccc4C(O2)C2=C(CCCC2=O)O3)cc1	0%	1.5µM*	1	i	?	0%[22.9 µM]
CCOC(=O)C1=C(CNCCc2ccc(Cl)cc2)NC(=O)NC1c1cccc([N+](=O)[O-])c1 (stereo not drawn)	9%	17%	-3	-8	?	-1%
COc1ccc(NC(=O)C2CC(=O)n3cnnc3S2)cc1 (stereo not drawn)	-54%	.	-6	-15	-5%	0.28µM*
Cc1nn(-c2ccc(Cl)cc2)c2nc(-c3cccnc3)cc(C(F)(F)F)c12	.	.	.	.	.	-9%
Cc1ccc(/C=N/NC(=O)c2ccc(-c3ccccc3)cc2)o1	-42%	?	9	36	?	2%
c1ccc(Nc2c3c(nc4ncnn24)CCC3)cc1	-7%	12µM*	-9	-10	-5%	?
O=C(COC(=O)c1ccccc1-n1cnnn1)c1ccc(F)cc1	.	97%	.	.	195%	-1%
O=C(Nc1ccc(Cl)cc1)c1cccc(N2C(=O)C3C4CCC(C4)C3C2=O)c1 (stereo not drawn)	-3%	?	23*	52*	?	0%
CC(C)CCOc1cccc(OCC(=O)Nc2ccncc2)c1	-109%	25%	-4	-6	5%	-6%
CCc1nnc(NS(=O)(=O)c2ccc(N/C=C\C(=O)c3cccc(OC)c3)cc2)s1	0%	427%	32*	72*	-18%	.
COc1ccc2nc(Nc3ccccc3)sc2c1	.	498%	30*	60*	i	-4%
Cc1ccc(S(=O)(=O)n2nccc2-c2c(-c3ccc(Cl)cc3)noc2C)cc1	2%	0.37µM*	-1	-3	0.66µM*	1%
CCOc1ccc(C(=O)N2CCC(c3nc4ccccc4o3)CC2)cc1	.	.	.	.	.	0%
O=C(CCSc1nnc(-c2ccco2)o1)Nc1ccc(F)cc1	.	-29%	14	-3	0%	-14%
Cc1nn(Cc2c(Cl)cccc2Cl)c(C)c1NC(=O)c1cnn2c(C(F)F)cc(-c3ccccc3)nc12	1%	2.6µM*	-3	-31	?	9%
O=C(NC1CCCCC1)c1cc(-c2ccccc2O)on1	0%	103%	27*	109*	-38%	-16%
COc1ccc(NC(=O)C(C)N2c3cccc4cccc(c34)S2(=O)=O)cc1OC (stereo not drawn)	6%	-16%	-1	18	?	-7%
COc1ccc(C(=O)/C=C/c2ccc3c(c2)OCCO3)cc1	-39%	-21%	31*	92*	36%	-3%
Cc1cccc(C)c1NC(=O)c1ccc2nc(CCc3ccccc3)oc2c1	.	.	.	.	.	2%
Cc1ccc(CNC(=O)/C=C/c2ccc(Br)o2)cc1	-14%	0%	4	-5	5%	8.9µM*
C[C@@H]1C=C[C@](Cc2ccccc2)(C(=O)NCC2CC2)N1C(=O)c1ccccc1	2%	?	70*	173*	23%	-14%
CCn1c(CNC(=O)c2cccc(C)c2)nnc1SCC(=O)N1CCOCC1	2%	10%	-3	-19	14%	-17%
N#CC1(NC(=O)COC(=O)c2cc([N+](=O)[O-])ccc2N2CCOCC2)CCCCC1	.	-2%	.	.	?	1%
COc1cc(OC)cc(C(=O)Oc2c(CN3CCOCC3)cc(Cl)c3cccnc23)c1	-3%	0.93µM*	8.0*	35	1.5µM*	-10%
Cc1c(C(C)(C(=O)O)c2c(C)n(C)c3ccccc23)c2ccccc2n1C	?	0%	-3	1	?	?
